Source: PubChem BioAssay (National Center for Advancing Translational Sciences (NCATS))
Compounds with a hit are over-represented: about 10% of the library has one in this group of screens.
Six1-Eya2 inh = qHTS Assay for Inhibitors of the Six1/Eya2 Interaction; AID 651725, 2012; activity change, % (no concentration beside the values); Homeobox protein SIX1 (Homo sapiens) + Protein phosphatase EYA2 (Homo sapiens), …; AlphaScreen GST-Six1/His-Eya2 binding, biochemical; hits give low values; 360,000 tested, 0.56% active; in the data active means activity change below about -65%; inconclusive means mostly about -30% to -63%; further: on the % scale 0 is the no-effect control and ±100 the full control effect
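AlphaScreen with GST-Six1 and His-Eya2 (5X mix: 250 nM and 500 nM), glutathione donor and nickel acceptor beads; buffer 50 mM Tris pH 8.0, 300 mM NaCl, 1 mM TCEP; 1 h at 37 C in the dark.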
BAZ2B block = qHTS Assay for Inhibitors of BAZ2B; AlphaScreen BAZ2B-H3K14Ac peptide displacement; Potency, µM (doses to about 114 µM), without a hit: at the top dose activity change, negative = inhibition, most hits filed as inhibitors; 360,000 tested, 4.4% active; further: potency means the concentration at half of the fitted maximal effect; on the % scale 0 is the no-effect control and ±100 the full control effect; nearly all actives have a fitted effect of over 60% in size
Target sequence (Q9UIF8 whole entry, looked up): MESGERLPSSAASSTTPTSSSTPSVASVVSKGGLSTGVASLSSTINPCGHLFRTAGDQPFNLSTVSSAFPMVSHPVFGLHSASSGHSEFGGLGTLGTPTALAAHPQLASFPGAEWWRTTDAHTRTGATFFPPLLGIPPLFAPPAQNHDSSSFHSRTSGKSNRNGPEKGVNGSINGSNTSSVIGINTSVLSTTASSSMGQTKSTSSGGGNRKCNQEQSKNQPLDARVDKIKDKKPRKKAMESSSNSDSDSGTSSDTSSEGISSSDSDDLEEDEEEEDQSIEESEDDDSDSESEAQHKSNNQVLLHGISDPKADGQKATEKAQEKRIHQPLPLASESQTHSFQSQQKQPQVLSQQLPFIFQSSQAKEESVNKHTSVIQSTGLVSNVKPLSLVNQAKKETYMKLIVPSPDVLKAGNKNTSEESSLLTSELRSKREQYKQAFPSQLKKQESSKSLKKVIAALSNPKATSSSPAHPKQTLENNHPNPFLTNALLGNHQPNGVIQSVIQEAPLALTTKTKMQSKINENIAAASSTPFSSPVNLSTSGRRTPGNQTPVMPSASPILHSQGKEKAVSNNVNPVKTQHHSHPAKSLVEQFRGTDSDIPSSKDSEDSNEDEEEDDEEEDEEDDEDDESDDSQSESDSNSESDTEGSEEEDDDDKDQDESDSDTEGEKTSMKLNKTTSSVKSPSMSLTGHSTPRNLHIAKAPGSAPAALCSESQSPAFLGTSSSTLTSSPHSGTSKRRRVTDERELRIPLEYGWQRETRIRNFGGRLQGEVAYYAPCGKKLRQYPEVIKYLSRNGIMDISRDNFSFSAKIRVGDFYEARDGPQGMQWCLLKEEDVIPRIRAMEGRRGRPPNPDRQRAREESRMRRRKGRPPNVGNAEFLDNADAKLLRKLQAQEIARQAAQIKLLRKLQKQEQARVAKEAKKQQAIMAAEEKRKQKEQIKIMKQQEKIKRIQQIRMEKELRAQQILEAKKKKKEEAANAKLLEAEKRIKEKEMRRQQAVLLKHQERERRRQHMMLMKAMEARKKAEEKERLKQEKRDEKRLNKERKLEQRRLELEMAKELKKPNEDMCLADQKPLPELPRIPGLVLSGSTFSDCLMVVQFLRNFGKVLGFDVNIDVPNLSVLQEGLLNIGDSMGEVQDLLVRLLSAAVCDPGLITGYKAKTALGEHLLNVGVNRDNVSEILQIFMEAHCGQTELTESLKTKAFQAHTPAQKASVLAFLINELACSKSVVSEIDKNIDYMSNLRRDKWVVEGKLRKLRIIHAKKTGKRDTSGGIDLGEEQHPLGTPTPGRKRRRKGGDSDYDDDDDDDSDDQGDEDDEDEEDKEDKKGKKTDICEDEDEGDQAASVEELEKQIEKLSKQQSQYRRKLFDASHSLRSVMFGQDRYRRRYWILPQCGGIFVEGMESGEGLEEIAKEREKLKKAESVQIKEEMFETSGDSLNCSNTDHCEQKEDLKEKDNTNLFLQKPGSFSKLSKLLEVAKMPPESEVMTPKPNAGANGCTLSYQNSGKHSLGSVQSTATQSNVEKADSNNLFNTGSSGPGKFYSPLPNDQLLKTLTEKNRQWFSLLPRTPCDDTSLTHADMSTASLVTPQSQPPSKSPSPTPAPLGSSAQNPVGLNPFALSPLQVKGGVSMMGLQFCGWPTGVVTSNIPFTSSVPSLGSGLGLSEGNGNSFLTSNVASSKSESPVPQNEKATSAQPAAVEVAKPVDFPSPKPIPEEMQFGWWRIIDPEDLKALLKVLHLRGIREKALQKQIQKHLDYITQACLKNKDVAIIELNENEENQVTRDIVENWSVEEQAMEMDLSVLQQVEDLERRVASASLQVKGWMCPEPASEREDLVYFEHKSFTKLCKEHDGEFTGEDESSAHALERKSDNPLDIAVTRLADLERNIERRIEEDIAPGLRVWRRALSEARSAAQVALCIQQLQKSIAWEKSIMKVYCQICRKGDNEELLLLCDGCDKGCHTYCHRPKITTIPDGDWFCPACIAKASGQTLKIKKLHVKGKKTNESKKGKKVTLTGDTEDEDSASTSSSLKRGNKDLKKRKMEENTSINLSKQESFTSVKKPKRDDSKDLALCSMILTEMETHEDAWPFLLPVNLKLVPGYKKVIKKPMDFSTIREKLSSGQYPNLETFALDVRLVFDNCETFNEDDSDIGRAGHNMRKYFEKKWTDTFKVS
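BAZ2B 50 nM plus b-H3(5-23)K14Ac 50 nM, PBS pH 7.4/0.01% Tween-20, 30 min RT; compound added (max 110 uM), 30 min RT; streptavidin donor/Ni-chelate acceptor beads 10 ug/mL final, 20 min dark; AlphaScreen read.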
JMJD2A Tudor inh = qHTS Assay for Inhibitors of JMJD2A-Tudor Domain; Potency, µM (doses to about 114 µM), for the others: at the highest dose activity change, negative = inhibition, most hits filed as inhibitors; AlphaScreen JMJD2A-Tudor / H3K4me3 peptide binding; 390,000 tested, 4.4% active; further: potency means the concentration at half of the fitted maximal effect; on the % scale 0 is the no-effect control and ±100 the full control effect; nearly all actives have a fitted effect of over 50% in size
CtBP-E1A blk = qHTS Assay for Inhibitors of the CtBP/E1A Interaction; CtBP / adenovirus E1A interaction (AlphaScreen); AlphaScreen GST-E1A/His-CtBP binding, 1536-well; hits give low values; activity change, % (no concentration beside the values); 340,000 tested, 0.49% active; AID 651724, 2012; in the data active means activity change below about -65%; inconclusive means mostly about -30% to -63%; further: on the % scale 0 is the no-effect control and ±100 the full control effect
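Protein mix (5X: 125 nM each GST-E1A, His-CtBP) was incubated with pinned compound 2 h at 37 deg C in dark, in 50 mM Tris pH 8.0 buffer with 300 mM NaCl. Glutathione donor and nickel acceptor beads followed; AlphaScreen signal read after 1 h.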
G9a block = qHTS Assay for Inhibitors of Histone Lysine Methyltransferase G9a; G9a H3K9 monomethylation, AlphaScreen, 2 h; Potency, µM (top dose mostly 102 µM), for inactives: top-dose activity, negative = inhibition, most hits filed as inhibitors; 350,000 tested, 8.8% active; AID 504332, 2011; further: potency means the concentration at half of the fitted maximal effect; on the % scale 0 is the no-effect control and ±100 the full control effect; nearly all actives have a fitted effect of over 75% in size
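Using a bead-based AlphaScreen, monomethylated H3K9 product from 2 h room-temperature reactions (G9a 20 nM, peptide 500 nM, SAM 20 uM) was detected with 0.5 ug/mL rabbit anti-H3K9me1 antibody.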
HP1b binding inh = HTS for Inhibitors of HP1-beta Chromodomain Interactions with Methylated Histone Tails; AlphaScreen HP1-beta / biotin-H3K9me3 peptide binding; Potency, µM (series often up to 114 µM), inactives show at the top dose activity change, negative = inhibition, hits mostly inhibitors; 390,000 tested, 0.56% active; AID 540317, 2011; further: potency means the concentration at half of the fitted maximal effect; nearly all actives have a fitted effect of over 70% in size
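Compound inhibition of the preformed complex between 50 nM HP1-beta and 50 nM biotinylated H3K9me3 peptide was read by AlphaScreen. Buffer was PBS pH 7.4 with 0.01% Tween-20. Incubations ran 30 min at room temperature, with 10 ug/mL donor/acceptor beads.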
* marks the source's active call; other numbers are inactive results; u = inconclusive; x = no result shown; [ ] = dose if it differs, or a comment. Unless noted, the call rests on the fitted dose curve; in most records, active means well fitted inhibition curve with a large enough effect; inconclusive means small, poorly fitted or top-dose-only effect; inactive means no such curve, though single readings can be large or run the other way.

SMILES	Six1-Eya2 inh	BAZ2B block	JMJD2A Tudor inh	CtBP-E1A blk	G9a block	HP1b binding inh
COc1ccc(N(C(=O)COc2c(C)cccc2C)S(=O)(=O)c2ccc(Cl)cc2)cc1	x	2.1%	-20.6%	x	5.6%[59 µM]	32.0%
CCN(CC)c1ccc(NC(=O)Cn2cc3c(n2)CCC(C)C3)c(C)c1 (stereo not given)	-29.7	u	u	-22.2	4.47µM*	u
COC(=O)[C@@H]1Cc2c([nH]c3ccccc23)C(C)N1C(=O)c1ccccc1 (stereo not given in full)	-13.0	u	-20.1%	x	u	7.3%
CCc1nc2sc3c(N4CCC(C)CC4)ncnc3c2c2c1CCCC2	x	1.8%	-12.4%	x	-22.1%[59 µM]	33.6%
CCCn1c(=O)c2ccccc2n2c(SCCOc3ccc(OC)cc3)nnc12	-6.9	2.0%	-6.9%	-2.5	-5.0%[59 µM]	3.3%
CCOc1ccc(CCn2c3c(c(=O)[nH]c2=O)C(NC(=O)c2cccc(F)c2)(C(F)(F)F)C(=O)N3)cc1OCC (stereo not given)	x	-15.9%	-5.6%	x	-34.0%[59 µM]	9.9%
CCCCCC(=O)NNC(=O)Cc1ccc([N+](=O)[O-])cc1	7.4	7.3%	-9.6%	-0.3	-40.3%	5.6%
O=C(NCCNC(=O)c1ccccc1O)c1ccccc1O	-4.5	u	-20.9%	8.9	-9.1%[0.501 µM]	28.7%
COCCCn1c(=O)c2sccc2n2c(CCCC(=O)NC3CCC(C)CC3)nnc12 (stereo not given)	x	-19.2%	-11.0%	x	-1.3%[59 µM]	24.8%
CN(CC(=O)Nc1cc([N+](=O)[O-])ccc1Cl)Cc1ccc(Br)cc1	-17.0	u	u	-7.5	11.2µM*	-16.6%
Cn1c(/C(C#N)=C/c2ccc(O)cc2)nc2ccccc21	-0.9	-6.5%	-10.4%	-0.3	x	24.5%
C#Cc1ccc(CN2CCC(N3CCC(C(=O)NCc4ccccn4)CC3)CC2)cc1	-3.8	-11.6%	-9.0%	3.3	x	11.7%
CCN(CC)S(=O)(=O)c1ccc(Cl)c(C(=O)Nc2ccc(Cl)cc2[N+](=O)[O-])c1	u	u	u	-13.5	8.91µM*	u
O=C(NCCSCc1ccccc1)C1CCN(S(=O)(=O)Cc2ccccc2)CC1	x	16.4%	7.0%	x	-9.2%[59 µM]	76.2%
COc1ccc(-c2ccc3c(N)c(C(=O)c4ccc(OC)c(OC)c4)sc3n2)cc1	28.0	-26.3%	u	4.8	2.82µM*	8.4%
CCN(CC)c1ccc(/C=N/NC(=S)NCc2ccccc2)c(O)c1	u	22.4µM*	-26.2%	u	-12.8%[59 µM]	-9.5%
Cc1oc2ncn(C)c(=O)c2c1C(=O)NCc1ccc(Cl)cc1	x	-6.7%[57.1 µM]	7.4%	x	-0.3%[59 µM]	21.4%
COc1ccc(-c2csc(Nc3ccccc3)[n+]2CC(O)c2ccc([N+](=O)[O-])cc2)cc1 (stereo not given)	-3.9	u	u	-27.9	14.1µM*	u
O=C(Nc1nncs1)c1cccnc1Cl	5.8	-5.1%	-17.7%	0.9	1.41µM*	4.7%
COc1ccc2[nH]c(=O)c(C(=O)O)cc2c1	6.3	-15.7%	8.9%	-1.4	-21.3%	-3.4%
CN(C(=S)Nc1ccc(SC(F)F)cc1)c1ccc(O)cc1	-1.7	u	u	-3.2	1.41µM*	70.8µM*
COc1ccc(-c2nnc(C3CCN(C(=O)c4ccccc4F)CC3)o2)cc1	x	u	56.2µM*	x	14.1µM*	-2.8%
Cc1cccc(C)c1NC(=O)CC12CCCN1CCC2	x	x	x	x	1.5%[12.7 µM]	x
COc1cc(NS(=O)(=O)c2cccc3nsnc23)cc(OC)c1	-1.5	56.2µM*	44.7µM*	-2.0	2µM*	-9.7%
COc1ccc(Cl)cc1NC(=O)c1cc(S(=O)(=O)N2CCc3ccccc32)cn1C	x	u	u	x	u	0.6%
SMILES	Six1-Eya2 inh	BAZ2B block	JMJD2A Tudor inh	CtBP-E1A blk	G9a block	HP1b binding inh
COc1cccc(NC(=O)Cn2nc(-c3ccncc3)ccc2=O)c1	x	-6.6%	-6.1%	x	13.1%[59 µM]	10.7%[57 µM]
CC(=O)c1ccc(OCCCC(=O)Nc2cc(S(=O)(=O)N3CCCCC3)ccc2C)cc1	-1.7	-7.0%	-10.2%	-4.8	35.5µM*	20.7%
Cc1ccc(SCC(=O)OCC(=O)NC2CCCCCCC2)cc1	7.8	32.1%	20.7%	14.3	8.6%[0.501 µM]	79.1%
COC(=O)CCCC1=CC2=CC(=O)C(C)(OC(=O)c3cccs3)C(=O)C2=CN1CCc1ccccn1 (stereo not given)	-3.6	-30.2%	-22.5%	-6.9	11.0%[59 µM]	20.7%
Cc1ccc(C(C(=O)NCc2ccco2)N(C(=O)Cn2nnc3ccccc32)c2ccccc2)o1 (stereo not given)	-8.2	-7.6%	-33.8%	-1.7	44.7µM*	-18.7%
Cc1ccc(N=Cc2c(O)c3ccccc3oc2=O)cc1F	-0.5	-15.9%	-9.5%	7.9	35.5µM*	22.3%
CCCn1c(CCC(=O)O)ccc1-c1ccccc1	-2.0	-1.3%	35.5µM*	-0.8	5.3%[59 µM]	u
CC(C)(C)c1ccc2c(c1)OC(C(=O)N/N=C\c1ccc(-c3cccc(C(=O)O)c3)o1)CO2 (stereo not given)	-16.1	50.1µM*	-25.2%	6.7	39.8µM*	2.9%
CC(C)c1ccc(NC(=O)c2cc(S(=O)(=O)NCc3ccccc3Cl)ccc2F)cc1	x	3.1%	-26.6%	x	-2.9%[59 µM]	12.7%
CCN(CC)CC(=O)Nc1ccc2c(c1)N(C(=O)CN(CC)CC)c1ccccc1CC2	3.4	0.6%	-14.4%	8.6	56.2µM*	32.7%
CCCCC(=O)NNC(=S)NC(=O)c1ccc([N+](=O)[O-])cc1	4.6	u	31.6µM*	-7.2	2.82µM*	u
COc1ccc2[nH]c(=O)c(CN(Cc3nnnn3Cc3ccco3)C3CCCCC3)cc2c1	5.7	50.1µM*	u	-4.8	39.8µM*	-26.2%
COc1ccc(C(=O)Nc2ccccc2C(=O)Nc2ccc(C(=O)O)cc2)cc1	0.0	-16.7%	-12.9%	-12.1	u	45.5%
COc1ccc(C(=O)OCC(=O)Nc2ncc([N+](=O)[O-])s2)cc1OC	u	50.1µM*	39.8µM*	-15.2	-15.0%[12.7 µM]	u
CN(C)S(=O)(=O)c1cccc(NC(=S)N/N=C/c2cc(Br)ccc2O)c1	-88.4*	17.8µM*	28.2µM*	-93.8*	x	-19.0%
Cc1ccc(C)c(-c2nn(-c3cc(N4CCN(CCO)CC4)ccc3[N+](=O)[O-])c(=O)c3ccccc23)c1	-24.0	44.7µM*	35.5µM*	-17.5	39.8µM*	u
CCCn1c(SCc2nc(-c3ccc(OC)cc3OC)no2)nnc1-c1ccc(Cl)cc1	x	u	-27.1%	x	-50.7%[59 µM]	9.3%
COC(=O)C(CC(C)C)N1CCC(=O)c2ccccc2S1(=O)=O (stereo not given)	-18.4	-0.2%	10.3%	1.7	u	48.1%
COCCN(CCOC)C(=O)c1ccc(SCc2ccc(C)cc2)c([N+](=O)[O-])c1	10.0	u	-32.6%	6.7	56.2µM*	-15.2%
Cc1cc(C(=O)NNC(=O)COc2ccccc2Cl)n[nH]1	-1.0	4.4%	11.9%	2.9	79.4µM*	29.2%
CCc1c(C)sc(NC(=O)c2cc(-c3ccco3)on2)c1C#N	1.2	-0.7%	-18.6%	22.6	12.6µM*	-13.8%
C[C@@H]1NC(=O)c2cc([N+](=O)[O-])cc(I)c2NCCCC[C@@H](C(N)=O)NC(=O)[C@H](CCC(=O)O)NC1=O	u	-33.3%	-16.9%	x	39.8µM*	9.6%
